Data taken from PubChem BioAssay AID1159580 (chemical genetic matrix, 2015).
The whole screen tested about 5,500 compounds, of which about 2,000 (36%) were called active. Not shown: some 18% with an inconclusive outcome. No stated cut-off is given here; in the data, active means normalized growth mostly below about 0.91 (no sharp cut-off); inconclusive means no clear call, values can overlap the other calls; inactive means mostly above about 0.92. This is one part of the list.

Assay: chemical genetic growth profiling, strain panel (AID 1159580);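 further: tested at 20 µM; growth read once vehicle control cultures reached saturation at 30 °C; 1 = growth at the plate median or of vehicle wells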
Conditions: S. cerevisiae deletion strains, growth OD

Measured: normalized growth

CC1(C)CC2C1CC[C@]1(C)CCC3C(C(=O)O)CC(=O)O[C@@]32C1 (stereo partly drawn)
active: locus YDR335W, strain msn5, stronger effect = lower value 1.15 [resistant] | locus YLR258W, strain gsy2, stronger effect = lower value 1.1 [resistant] | locus YOR070C, strain gyp1, stronger effect = lower value 1.14 [resistant] | locus YOR080W, strain dia2, stronger effect = lower value 1.1 [resistant] | locus YOR290C, strain snf2, stronger effect = lower value 1.18 [resistant]
inactive: locus YAL021C, strain ccr4, stronger effect = lower value 1.07 | locus YAL026C, strain drs2, stronger effect = lower value 1.07 | locus YAL030W, strain snc1, stronger effect = lower value 1.04 | locus YBL061C, strain skt5, stronger effect = lower value 1.03 | locus YBR009C, strain hhf1, stronger effect = lower value 1.03 | locus YBR023C, strain chs3, stronger effect = lower value 1.02 | locus YBR171W, strain sec66, stronger effect = lower value 1.07 | locus YBR231C, strain swc5, stronger effect = lower value 1.06 | locus YBR279W, strain paf1, stronger effect = lower value 1.01 | locus YCL011C, strain gbp2, stronger effect = lower value 1.03 | locus YCL016C, strain dcc1, stronger effect = lower value 1.06 | locus YCL061C, strain MRC1, stronger effect = lower value 1.03 | locus YCR088W, strain abp1, stronger effect = lower value 1.03 | locus YDL005C, strain med2, stronger effect = lower value 1.04 | locus YDL040C, strain nat1, stronger effect = lower value 1.05 | locus YDR001C, strain nth1, stronger effect = lower value 1.04 | locus YDR069C, strain doa4, stronger effect = lower value 1.06 | locus YDR137W, strain rgp1, stronger effect = lower value 1.04 | locus YDR159W, strain sac3, stronger effect = lower value 1.05 | locus YDR195W, strain ref2 1.06 | locus YDR297W, strain sur2, stronger effect = lower value 1.05 | locus YDR334W, strain swr1, stronger effect = lower value 1.09 | locus YDR392W, strain spt3, stronger effect = lower value 1.14 | locus YEL003W, strain gim4, stronger effect = lower value 1.02 | locus YEL037C, strain rad23, stronger effect = lower value 1.06 | locus YEL061C, strain CIN8 (second series), stronger effect = lower value 1.04 | locus YER015W, strain faa2, stronger effect = lower value 1.02 | locus YER016W, strain bim1, stronger effect = lower value 1.04 | locus YER111C, strain swi4, stronger effect = lower value 1.01 | locus YER155C, strain BEM2 (second series), stronger effect = lower value 1.04 | locus YFR010W, strain ubp6, stronger effect = lower value 1.09 | locus YGL167C, strain pmr1, stronger effect = lower value 1.05 | locus YGL173C, strain kem1, stronger effect = lower value 1.03 | locus YGL227W, strain vid30, stronger effect = lower value 1.02 | locus YGL240W, strain doc1, stronger effect = lower value 1.06 | locus YGL253W, strain hxk2, stronger effect = lower value 1.06 | locus YHR013C, strain ard1, stronger effect = lower value 1.05 | locus YHR027C, strain rpn1, stronger effect = lower value 1.03 | locus YHR030C, strain SLT2, stronger effect = lower value 1 | locus YHR079C, strain IRE1, stronger effect = lower value 1 | locus YHR142W, strain chs7, stronger effect = lower value 1.05 | locus YJL092W, strain hpr5, stronger effect = lower value 1.07 | locus YJL095W, strain BCK1 (second series), stronger effect = lower value 1.04 | locus YJL095W, strain BCK1, stronger effect = lower value 0.99 | locus YJL115W, strain asf1, stronger effect = lower value 1.06 | locus YJL129C, strain trk1, stronger effect = lower value 1.09 | locus YJL154C, strain vps35, stronger effect = lower value 1.05 | locus YJL164C, strain tpk1, stronger effect = lower value 1.02 | locus YJL166W, strain qcr8, stronger effect = lower value 1.05 | locus YJL187C, strain SWE1, stronger effect = lower value 1.03 | locus YJR066W, strain TOR1, stronger effect = lower value 0.942 | locus YKL160W, strain elf1, stronger effect = lower value 1.05 | locus YKR026C, strain gcn3, stronger effect = lower value 1.02 | locus YKR091W, strain srl3, stronger effect = lower value 1.04 | locus YLL001W, strain dnm1, stronger effect = lower value 1.07 | locus YLL026W, stronger effect = lower value 1.01 | locus YLL041C, strain sdh2, stronger effect = lower value 1.01 | locus YLR027C, strain aat2, stronger effect = lower value 1.04 | locus YLR113W, strain HOG1, stronger effect = lower value 0.98 | locus YLR221C, strain rsa3, stronger effect = lower value 1.02 | locus YLR262C, strain YPT6 (second series), stronger effect = lower value 1.07 | locus YLR320W, strain mms22, stronger effect = lower value 1.05 | locus YLR342W, strain FKS1, stronger effect = lower value 1.02 | locus YLR357W, strain rsc2, stronger effect = lower value 1.13 | locus YLR370C, strain arc18, stronger effect = lower value 1.03 | locus YLR384C, strain iki3, stronger effect = lower value 1.01 | locus YML120C, strain ndi1, stronger effect = lower value 1.04 | locus YMR058W, strain fet3, stronger effect = lower value 1.03 | locus YMR125W, strain sto1, stronger effect = lower value 1.06 | locus YMR129W, stronger effect = lower value 1.05 | locus YMR205C, strain PFK2, stronger effect = lower value 1.04 | locus YMR231W, strain pep5, stronger effect = lower value 1.03 | locus YNL071W, strain lat1, stronger effect = lower value 1.04 | locus YNL183C, strain NPR1, stronger effect = lower value 0.931 | locus YNL209W, strain ssb2, stronger effect = lower value 1.01 | locus YNL322C, strain KRE1 (second series), stronger effect = lower value 1.02 | locus YNR049C, strain mso1, stronger effect = lower value 1.05 | locus YOR001W, strain rrp6, stronger effect = lower value 1.06 | locus YOR083W, strain WHI5, stronger effect = lower value 1.08 | locus YOR106W, strain vam3, stronger effect = lower value 1.05 | locus YOR231W, strain MKK1, stronger effect = lower value 0.985 | locus YOR265W, strain rbl2, stronger effect = lower value 1.05 | locus YOR270C, strain vph1, stronger effect = lower value 1.14 | locus YPL051W, strain arl3, stronger effect = lower value 1.03 | locus YPL078C, strain atp4, stronger effect = lower value 1.07 | locus YPL106C, strain sse1, stronger effect = lower value 1.11 | locus YPL240C, strain hsp82, stronger effect = lower value 1.02 | locus YPL256C, strain CLN2, stronger effect = lower value 0.967
